Consider 18 compounds from PubChem BioAssay (NCATS).

Common to all, as to experiment: qHTS profiling for inhibitors of Plasmodium falciparum proliferation (AID 504749); note: nearly all actives have a fitted effect of over 60% in size;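 for activity, negative = inhibition: 0% = DMSO vehicle and full inhibition = artemisinin control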
What all share (details): P. falciparum in erythrocytes, SYBR Green DNA, 72 h; series mostly up to 28.7 µM

The subject of assay [1] is DIV17. The gist of the method: (§1)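 Infected RBCs, 0.3% parasitemia/2.5% Hct final; cpd 72 h, 37 C, 5% CO2; lysis buffer with saponin/triton/SYBR Green I, o/n RT dark; FI 485/535; norm. to artemisinin (0.29 uM) and DMSO.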
For assay [2], the system named is DIV30. A digest of the protocol:
as §1

For assay [3], the system named is Dd2. A digest of the protocol: as §1
Assay [4] deals with ECU. A digest of the protocol:
as §1

Assay [5] deals with FAB9. A digest of the protocol:
as §1

In assay [6] the test system is GB4. The gist of the method:
as §1

Assay [7] has as its system HB3. The gist of the method: as §1
Assay [8] deals with ICS. A digest of the protocol:
as §1

The test system of assay [9] is JCK. A digest of the protocol: as §1
Assay [10] concerns N140. The gist of the method: as §1
The test system of assay [11] is P93_24. A digest of the protocol:
as §1

Assay [12] concerns P94_40. The gist of the method: as §1
The subject of assay [13] is PAD. The gist of the method: as §1
Assay [14] has as its system PC15. A digest of the protocol:
as §1

In assay [15] the test system is PC26. The gist of the method:
as §1

Assay [16] relates to PC49. The gist of the method: as §1
In assay [17] the test system is SC27B. The gist of the method: as §1
Assay [18] concerns TAB109. The gist of the method:
as §1

Assay [19] relates to TAB165. A digest of the protocol:
as §1

In assay [20] the test system is TAB113. The gist of the method:
as §1

Results filed as inconclusive are left out. Unmarked numbers belong to inactive results. Activity calls are given as the source filed them. Calls come from the whole dose curve; as a rule, active = well fitted inhibition curve with a large enough effect; inconclusive = small, poorly fitted or top-dose-only effect; inactive = flat fitted curve, though single readings scatter.
Potency is the fitted concentration of half-maximal effect.

As for `CN1C(=O)CC(=O)N(c2ccccc2)c2cc(Cl)ccc21`, the Potency result in assay [1], in assay [2], in assay [3], in [4], in assay [5] and in assay [6] was “inactive” each time. Also, the Potency entry in [7], in assay [8], in [9], in assay [10], in [11] and in assay [12] was “inactive” each time. Besides, the Potency result in assay [13], in assay [14], in assay [15], in [16], in assay [17] and in [18] was “inactive” in each case. Besides, the Potency entry in [19] was “inactive”.

For the compound `O=C1Nc2ccc(Cl)cc2C(c2ccccc2Cl)=NC1O` (configuration not stated), the Potency result in assay [1], in [2], in assay [3], in assay [4], in assay [5] and in assay [6] was “inactive” in each case. The Potency result in assay [7], in assay [8], in assay [9], in [10], in assay [14] and in assay [15] was “inactive” in each case. For the same compound, the Potency result in assay [16], in assay [17], in [18], in assay [20] and in [19] was “inactive” throughout.

In the case of `Clc1ccc(C(c2ccc(Cl)cc2)C(Cl)(Cl)Cl)cc1`, the Potency result in assay [3], in assay [4], in assay [5], in assay [7], in assay [9] and in assay [11] was “inactive” in each case. The Potency entry in assay [14], in assay [16], in assay [17] and in [18] was “inactive” throughout.

On to `CCCCCCCCCC(=O)O[C@H]1CC[C@H]2[C@@H]3CCC4=CC(=O)CC[C@@H]4[C@H]3CC[C@]12C`, for which the Potency entry in assay [1], in assay [2], in assay [4], in assay [5], in [6] and in [7] was “inactive” each time. For the same compound, the Potency entry in assay [9], in assay [10], in [11], in assay [12], in assay [13] and in [14] was “inactive” in each case. Also, the Potency result in assay [15], in assay [16], in assay [17], in assay [18], in assay [20] and in assay [19] was “inactive” each time.

As to `Cc1ncsc1CCCl`, the Potency result in assay [1], in [2], in [3], in assay [4], in assay [5] and in assay [6] was “inactive” in each case. Moreover, the Potency entry in [7], in assay [8], in [9], in [10], in assay [12] and in [13] was “inactive” in each case. For the same compound, the Potency entry in assay [14], in [15], in [16], in [17], in [18] and in assay [20] was “inactive” throughout. Besides, in assay [19], the Potency result was “inactive”.

As for `O=c1[nH]oc2c1CCNC2`, the Potency entry in assay [1], in [2], in assay [3], in assay [4], in [5] and in assay [6] was “inactive” throughout. Moreover, the Potency entry in assay [7], in [8], in assay [10], in assay [11], in assay [12] and in assay [13] was “inactive” throughout. The Potency result in assay [14], in assay [15], in assay [16], in [17], in [18] and in [20] was “inactive” in each case. The Potency result in assay [19] is “inactive”.

Regarding `CC(C)c1cccc(C(C)C)c1O`, the Potency entry in assay [1], in assay [2], in [3], in assay [4], in [5] and in assay [7] was “inactive” throughout. The Potency result in assay [8], in assay [9], in [10], in assay [11], in assay [12] and in [13] was “inactive” in each case. The Potency entry in [14], in assay [16], in assay [17], in assay [18], in assay [20] and in assay [19] was “inactive” in each case.

Consider `O=C1c2ccccc2C(=O)c2ccccc21`, for which the Potency is 11.2 µM (active) in [7] and 3.55 µM (active) in assay [8]. For the same compound, the Potency result in [9], in assay [12] and in assay [16] was “inactive” each time.

`Nc1ccc([As](=O)(O)O)cc1`: the Potency entry in assay [1], in assay [2], in [4], in [5], in assay [7] and in assay [9] was “inactive” throughout. For the same compound, the Potency entry in [10], in [11], in [13], in assay [14], in assay [15] and in assay [16] was “inactive” throughout. Also, the Potency entry in assay [17], in assay [18], in assay [20] and in [19] was “inactive” each time.

Regarding `CCCC(C)(COC(N)=O)COC(N)=O`, the Potency result in assay [1], in assay [2], in [3], in assay [4], in [5] and in assay [6] was “inactive” in each case. Further, the Potency entry in assay [7], in assay [8], in assay [9], in assay [10], in assay [11] and in [12] was “inactive” in each case. The Potency entry in [13], in assay [14], in assay [15], in assay [16], in assay [17] and in [18] was “inactive” each time. For the same compound, the Potency result in assay [20] and in assay [19] was “inactive” each time.

As to `NC(=O)c1cc([N+](=O)[O-])cc([N+](=O)[O-])c1`, the Potency entry in [2], in assay [3], in [4], in [5], in assay [7] and in assay [12] was “inactive” in each case. Further, the Potency entry in assay [13], in assay [16], in assay [17], in [18], in assay [20] and in assay [19] was “inactive” in each case.

With `CC(C)NC(C)C`, the Potency result in assay [1], in [2], in [3], in assay [4], in assay [5] and in assay [6] was “inactive” in each case. Also, the Potency result in [7], in assay [8], in [9], in assay [10], in assay [11] and in [13] was “inactive” in each case. In addition, the Potency entry in assay [14], in assay [15], in [17], in assay [18], in assay [20] and in [19] was “inactive” in each case.

Take `CC(C)(C)NCC(O)c1cc(Cl)c(N)c(C(F)(F)F)c1` (configuration not stated): the Potency in [1] is 7.57 µM (active); in assay [3] it was 12.6 µM (active); in assay [4], 5.01 µM (active); in [6], 12 µM (active); in assay [8], 4.47 µM (active); in assay [9], 11.2 µM (active). The Potency in assay [10] was 2.82 µM (active); in assay [11], 3.55 µM (active); in assay [13], 12.6 µM (active); in assay [14] it was 11.2 µM (active); in assay [16], 11.2 µM (active); in assay [19], 7.94 µM (active). In addition, the Potency entry in [5] is “inactive”.

Take `O=C1c2ccccc2C(=O)C1C(=O)C(c1ccccc1)c1ccccc1`: the Potency result in assay [1], in assay [2], in assay [3], in [4], in assay [5] and in [7] was “inactive” in each case. The Potency result in [9], in [10], in assay [11], in assay [12], in [13] and in [14] was “inactive” throughout. Moreover, the Potency result in assay [15], in assay [16], in assay [17], in [20] and in assay [19] was “inactive” in each case.

Regarding `CC(C)(C)NCC(O)c1ccccc1Cl` (configuration not stated), the Potency in [1] is 6.01 µM (active); in assay [3] it was 11.2 µM (active); in [6], 13.5 µM (active); in [8] it was 7.08 µM (active); in assay [12], 11.2 µM (active); in [16], 12.6 µM (active). Also, the Potency result in [5] and in assay [9] was “inactive” each time.

Consider `C=CCN1C[C@H](C)N([C@H](c2ccc(C(=O)N(CC)CC)cc2)c2cccc(OC)c2)C[C@H]1C`, for which the Potency entry in assay [2], in assay [9] and in assay [17] was “inactive” throughout. The Potency was 11.2 µM (active) in assay [3] and 12.6 µM (active) in assay [8].

For the compound `CCCCC/C=C\C/C=C\C/C=C\C/C=C\CCCC(=O)NCC(=O)O`, the activity, negative = inhibition in assay [1] was 1.26% [at 2.67 µM]; in assay [2], -7.28% [at 2.67 µM]; in assay [3] it was 0.222% [at 2.67 µM]; in assay [4], -2.86% [at 2.67 µM]; in assay [5] it was 0.295% [at 2.67 µM]; in assay [6], 5.94% [at 2.67 µM]. For the same compound, the activity, negative = inhibition in [7] was -4.91% [at 2.67 µM]; in [8] it was -4.84% [at 2.67 µM]; in assay [9], 0.614% [at 2.67 µM]; in assay [10], -7.13% [at 2.67 µM]; in assay [11] it was -5.2% [at 2.67 µM]; in assay [12], -8.27% [at 2.67 µM]. The activity, negative = inhibition in [13] was 4.88% [at 2.67 µM]; in assay [14] it was 6.96% [at 2.67 µM]; in assay [15] it was 8.23% [at 2.67 µM]; in [17], 0.575% [at 2.67 µM]; in assay [18], -11.7% [at 2.67 µM]; in assay [20], 3.88% [at 2.67 µM].

As for `COC1CC(=C(c2cccs2)c2cccs2)C[N+](C)(C)C1` (configuration not stated), the Potency was 8.91 µM (active) in assay [4]; 7.57 µM (active) in assay [6]; 8.91 µM (active) in assay [7]; 3.98 µM (active) in assay [8]; 7.94 µM (active) in assay [10]; 5.01 µM (active) in assay [11]. The Potency in [12] was 2.24 µM (active); in [18] it was 10 µM (active); in assay [19], 14.1 µM (active). Further, the Potency result in assay [16] was “inactive”.
